Reference: the supplement of paper PMC7411640
Counter-ions that a name gives are not always drawn.

Test system: MDA-MB-468
Experiment: phospho-S6 immunofluorescence (DAPI-normalised), per-plate z-score; higher = higher phospho-S6 signal (less pathway suppression)
Details: 24 h
Experimental: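 GPCR-targeted compound library (MedChemExpress HY-L006) tested on MDA-MB-468 PTEN-null TNBC cells in 384-well plates at 0.1, 1 or 10 uM, combined with vehicle, GDC0941 450 nM or lapatinib 1 uM, for 24 h. Phospho-S6 (S240/244) immunofluorescence normalised to DAPI and expressed as a per-plate z-score; values are the mean of biological triplicates.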

Row | SMILES | phospho-S6 immunofluorescence (z-score) (co-treatment: GDC0941 450 nM) | phospho-S6 immunofluorescence (z-score) (co-treatment: lapatinib 1 uM) | phospho-S6 immunofluorescence (z-score) (co-treatment: vehicle)
1 | CCN(CC)C(=O)c1ccc(C2=CC3(CCNCC3)Oc3cccc(O)c32)cc1 (compound 10 µM) | 0.32 | -0.78 | 0.88
2 | O=C(O[C@H]1CN2CCC1CC2)N(Cc1cc(F)c(F)c(F)c1)c1cccc(F)c1 [Tarafenacin (D-tartrate)] (compound 10 µM) | 0.34 | -1.58 | 1.05
3 | Cc1cccc(Cc2c[nH]cn2)c1C [Detomidine (hydrochloride)] (compound 10 µM) | -1 | 0.28 | 0.19
4 | Cc1cccc([C@H](C)c2c[nH]cn2)c1C [Dexmedetomidine (hydrochloride)] (compound 10 µM) | 0.32 | 0.38 | 1.08
5 | CC[N+](C)(CC)CCOC(=O)C(O)(c1ccccc1)c1ccccc1 [Methylbenactyzium Bromide] (compound 10 µM) | -0.26 | -0.59 | -0.57
6 | C=CCN1C[C@H](C(=O)N(CCCN(C)C)C(=O)NCC)C[C@@H]2c3cccc4[nH]cc(c34)C[C@H]21 [Cabergoline] (compound 10 µM) | 0.82 | -0.33 | -0.33
7 | COc1cc2c3c(c1OC)-c1ccccc1C[C@H]3N(C)CC2 [Nuciferine] (compound 10 µM) | 0.21 | -0.74 | 0
8 | CCCC(C)(C)c1ccc2c(c1)OC(C)(C)[C@@H]1CC=C(C)C[C@@H]21 (compound 10 µM) | 2.38 | 1.8 | 2.21
9 | NCCc1cc(O)c(O)cc1O [Oxidopamine (hydrobromide)] (compound 10 µM) | 0.33 | 2.77 | 2.94
10 | CCC1(c2cccc(O)c2)CCCCN(C)C1 (centres undefined) [Meptazinol (hydrochloride)] (compound 10 µM) | 0.48 | 0.25 | 0.11
11 | C[N@+]1(CC2CC2)CC[C@]23c4c5ccc(O)c4O[C@H]2C(=O)CC[C@@]3(O)[C@H]1C5 [Methylnaltrexone (Bromide)] (compound 10 µM) | 0.46 | 0.44 | -0.66
12 | CNC(C)Cc1ccccc1OC (centres undefined) [Methoxyphenamine (Hydrochloride)] (compound 10 µM) | 0.57 | -0.2 | 0.23
13 | C[C@@H]1CN(Cc2ccc(F)cc2)CCN1C(=O)COc1ccc(Cl)cc1NC(N)=O (compound 10 µM) | -3.5 | -6.96 | -8.26
